Compound activity as filed in PubChem.
BoNT-F LC inh = BoNT/F light chain protease inhibitors, primary screen, biochemical, flow cytometry, MLPCN library | inhibition, % at 10 µM | Botulinum neurotoxin type F light chain protease (Clostridium botulinum) | Multiplex microsphere protease cleavage assay | hit rate 0.22% among 360,000 | AID 588497, 2011; in the data active = inhibition above about 35%, passing the limit was not always enough; inconclusive = no clear call, values can overlap the other calls
Anthrax LF inh2 = Bacillus anthracis LF protease inhibitors, primary screen, biochemical, multiplex microsphere, MLPCN library; Lethal factor (Bacillus anthracis), P15917; multiplex microsphere protease cleavage assay; inhibition, % at 10 µM; hit rate 0.12% among 360,000
Mtb FBA inh = Mtb FBA enzyme inhibitors, primary screen, biochemical, fluorescence, strain H37Rv; purified M. tuberculosis FBA, fluorescence read-out; AID 588726, 2011; inhibition, % at 1 µM; Fructose-bisphosphate aldolase (Mycobacterium tuberculosis (strain ATCC 25618 / H37Rv)), …; hit rate 2.3% among 360,000; in the data active = inhibition above about 27%
Target sequence (P9WQA3 whole entry, looked up): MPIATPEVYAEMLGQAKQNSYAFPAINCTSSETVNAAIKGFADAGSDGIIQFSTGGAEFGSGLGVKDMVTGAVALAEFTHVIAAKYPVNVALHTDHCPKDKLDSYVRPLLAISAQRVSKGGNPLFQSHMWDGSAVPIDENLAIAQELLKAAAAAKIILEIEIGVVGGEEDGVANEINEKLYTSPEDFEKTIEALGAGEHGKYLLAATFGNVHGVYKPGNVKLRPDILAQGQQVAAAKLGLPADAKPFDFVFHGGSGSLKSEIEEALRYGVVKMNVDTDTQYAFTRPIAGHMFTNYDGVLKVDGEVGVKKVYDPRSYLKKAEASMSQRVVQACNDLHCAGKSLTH
BoNT A protease = BoNT/A light chain protease inhibitors, primary screen, biochemical, flow cytometry, MLPCN library; Botulinum neurotoxin type A light chain protease (Clostridium botulinum A str. ATCC 3502); multiplex microsphere protease substrate cleavage; inhibition, % at 10 µM; hit rate 0.17% among 360,000; AID 588499, 2011
Autofluor counter = counter-screen for toxin protease inhibitors: compound fluorescence; compound autofluorescence counterscreen, microsphere flow cytometry; hits give high values; fluorescence intensity (no concentration beside the values); hit rate 3.1% among 360,000; in the data active = fluorescence intensity above about 16000; inconclusive = no clear call, values can overlap the other calls
GDH-TPI counter-1 = GDH-TPI coupling enzyme inhibitors, primary screen, artefact control for M. tuberculosis FBA inhibitor project, biochemical, absorbance, full deck | inhibition, % at 4.8 µM | GDH-TPI coupled enzyme counterscreen, NADH absorbance | hit rate 1.2% among 360,000; in the data active = inhibition above about 30%
Mtb FBA confirm = M. tuberculosis aldolase blockers, biochemical, fluorescence, strain H37Rv, confirmation | shares compounds with Mtb FBA inh | hit rate 78% among 5,600 | inhibition, % at 1 µM | AID 651616, 2012 | purified M. tuberculosis FBA, fluorescence read-out; in the data active = inhibition above about 27%
GDH-TPI counter-2 = GDH-TPI coupling enzyme inhibitors, artefact control for M. tuberculosis FBA inhibitor project, biochemical, fluorescence, high throughput. inhibition, % at 1 µM. shares compounds with Mtb FBA inh. AID 652141, 2013. hit rate 81% among 5,600. GDH-TPI coupled enzyme counterscreen; in the data active = inhibition above about 10%
Large screens that a line does not name were inactive (follow-up assays come after a bar, where shown). Compounds with a hit are over-represented: about 6.6% of the library has one in this group of screens. Rule as the data show it, unless noted: active = inhibition above about 30%; inconclusive = no clear call, values can overlap the other calls; inactive = below that.

COc1ccc(CC(N)c2csc(Nc3cc(NCc4ccco4)ncn3)n2)cc1 (centres undefined)	none
COc1ccc(CC(=O)Nc2ccc(-c3cn4ccccc4n3)cc2)cc1	Mtb FBA inh 66 | Mtb FBA confirm active | GDH-TPI counter-2 active
CS(=O)(=O)c1cccc(C(=O)Nc2ccccc2Cc2ccccc2)c1	Mtb FBA inh 58 | Mtb FBA confirm 48 | GDH-TPI counter-2 inactive
O=C(Nc1nccs1)c1ccc(-c2cccc([N+](=O)[O-])c2)o1	none
CCCCC[n+]1cccc2c3ccccc3ccc21	Mtb FBA inh 100 | Mtb FBA confirm 85 | GDH-TPI counter-2 61
CCCOc1ccc(-c2nc(C#N)c(N3CCN(C)CC3)o2)cc1	Mtb FBA inh 39.9 | Mtb FBA confirm inactive | GDH-TPI counter-2 inactive
Cc1ccc(-n2nc3ccc(N)cc3n2)c(C)c1	Mtb FBA inh 99.8 | Mtb FBA confirm active | GDH-TPI counter-2 active
COc1ccc2c(c1)cc(C(=O)N[C@H](C(=O)N1CCC(C(=O)O)CC1)C(C)C)n2C	Mtb FBA inh 64.7 | Mtb FBA confirm 119.9 | GDH-TPI counter-2 98.9
CC(=O)Nc1nn(C)c2nc(C)cc(C)c12	Mtb FBA inh 39.4 | Mtb FBA confirm 58.8 | GDH-TPI counter-2 49.6
O=C(Oc1ccc2c3c(c(=O)oc2c1)CCCC3)c1cccs1	Mtb FBA inh 82 | Mtb FBA confirm active | GDH-TPI counter-2 active
Cc1cc(NC(=O)C(C)SCC(=O)Nc2ccccc2C(C)(C)C)no1 (centres undefined)	none
Cc1ccc(-c2cnc3cccnn23)cc1F	Mtb FBA inh 60 | Mtb FBA confirm inactive | GDH-TPI counter-2 inactive
Cc1cccc(OP(=O)(Nc2cccnc2)Oc2cccc(C)c2)c1	none
COc1ccc(CC(=O)Nc2ccc(-c3cn4ccccc4n3)cc2)cc1OC	Mtb FBA inh 71 | Mtb FBA confirm inactive | GDH-TPI counter-2 inactive
COc1ccc(O)c(C(=O)CC(=O)c2ccc(F)cc2)c1	Mtb FBA inh 81 | Mtb FBA confirm 79 | GDH-TPI counter-2 52
O=c1[nH]c2ccccc2cc1-c1noc(-c2cccnc2)n1	none
CN(CC(=O)Nc1ccccc1-c1ccccc1)Cc1ccccc1Cl	none
COc1ccc(CC2=NCCc3cc(OC)c(OC)cc32)cc1OC	Mtb FBA inh 94 | Mtb FBA confirm active | GDH-TPI counter-2 157
CCCCCc1nc(N)c(C#N)c(-c2ccco2)c1CCCC	none
CCOC(=O)c1nc2cc3n(c(CC(C)C)c-2c1C)CC(C)=C3C	Mtb FBA inh 27.4 | Mtb FBA confirm 118.5 | GDH-TPI counter-2 88.0
CNc1ccc(C2(O)C(=O)c3ccccc3C2=O)cc1	none
CCN(CC)C(=O)C[n+]1cccc(C(N)=O)c1	none
O=C(COc1ccc(Br)cc1)N1CCN(C2CCCC2)CC1	Mtb FBA inh 33.2 | Mtb FBA confirm 29.1 | GDH-TPI counter-2 13.0
Cc1cccnc1NC(=O)CCCNC(=O)c1ccc(Cl)cc1	BoNT-F LC inh inconclusive, Anthrax LF inh2 inconclusive, BoNT A protease inconclusive, Autofluor counter inconclusive
COc1ccc(C(=O)Nc2ccc(S(=O)(=O)Nc3onc(C)c3C)cc2)c(OC)c1	none
Fc1ccc2nc(Nc3nc4cc5c(cc4s3)OCO5)sc2c1	Mtb FBA inh 38 | Mtb FBA confirm 56 | GDH-TPI counter-2 52
COc1ccc(NS(=O)(=O)c2cccc(C(=O)NCC(c3ccccc3OC)N3CCCC3)c2)cc1 (centres undefined)	none
CCc1cc(=O)oc2c(C)c(OC(C)C(=O)NCCCN3CCOCC3)ccc12 (centres undefined)	none
O=C(CSc1nc2ccccc2o1)Nc1nc(-c2ccccc2)cs1	none
COCCCn1c(C)cc(C(=O)COC(=O)C23CC4CC(CC(O)(C4)C2)C3)c1C	none
CCc1cc2c(=O)c(-c3cnn(-c4ccccc4)c3)c(C)oc2c(CN2CCCCC2)c1O	Mtb FBA inh 41 | Mtb FBA confirm active | GDH-TPI counter-2 active
O=C(c1cc(-c2ccc(Cl)s2)nc2ccccc12)N1CCCC1	Mtb FBA inh 58 | Mtb FBA confirm 155 | GDH-TPI counter-2 144
COc1ccc(OC)c(/C=N/NC(=O)CC2C(=O)NN=C2C)c1 (centres undefined)	Mtb FBA inh 68 | Mtb FBA confirm 42 | GDH-TPI counter-2 38
Fc1cccc2sc(Nc3nc4ccccc4s3)nc12	Mtb FBA inh 32 | Mtb FBA confirm 193 | GDH-TPI counter-2 134
Nc1nnc(/C=C/c2ccccc2)s1	none
CC1CCCN(C(=O)c2cc3c(=O)n4ccccc4nc3s2)C1 (centres undefined)	Mtb FBA inh 59 | Mtb FBA confirm 50 | GDH-TPI counter-2 30
O=C(O)CCNC(=O)c1ccc(NC(=O)Cc2ccc(Cl)cc2)cc1	none
CNC(=S)N1N=C(c2ccccc2)CC1c1ccccc1Cl (centres undefined)	none
Cc1ccc(SCc2[nH]nc3c2C(c2ccco2)C(C#N)=C(N)O3)cc1 (centres undefined)	none
O=C(CCCCCn1c(=S)[nH]c2cc3c(cc2c1=O)OCO3)N1CCN(c2ccccc2)CC1	none
Cc1cccn2c(=O)c3cc(C(=O)N(C)C)n(C)c3nc12	Mtb FBA inh 48.9 | Mtb FBA confirm 92.8 | GDH-TPI counter-2 68.7
CCOC(=O)c1cn2nc(Oc3ccc(C#N)cc3)ccc2n1	BoNT-F LC inh inconclusive, Mtb FBA inh 96 | Mtb FBA confirm inactive | GDH-TPI counter-2 inactive
CCCCNC(=O)Nc1nnc(-c2ccc(OCC)cc2)o1	Mtb FBA inh 29 | Mtb FBA confirm 70 | GDH-TPI counter-2 41
Fc1ccc2nc(Nc3nc4cc5c(cc4s3)OCCO5)sc2c1	Mtb FBA inh 59 | Mtb FBA confirm 75 | GDH-TPI counter-2 63
COc1ccc(CNC(=O)CSc2ccc(Br)cc2)cc1OC	none
